45 sequences from the supplement of paper PMC11417369 can be followed below.

Whole data set: some 25,000 sequences, median “ln(normalized median fluorescence intensity)” near 6.7, cut for the highest 2% near 10. The sample holds the highest values, similar sequences and a random draw of the others, so the mix is not that of the screen.

In this assay the test system is PfHDP1 homeodomain (GST-tagged). Nature of the assay: gcPBM binding intensity (ln(normalized median fluorescence intensity)); higher = stronger DNA binding. The method, boiled down: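 DNA-binding domains from P. falciparum, fused to GST and produced in E. coli, were put on an Agilent 4 × 180k double-stranded probe array for 1 h in 1× PBS holding 1% milk, 0.2 mg/ml BSA, 0.5% salmon testes DNA and 0.03% Triton X-100. Probes were primer-extended, 36 bp long and drawn from intergenic genomic regions, with negative controls included. After Alexa488 anti-GST antibody detection and a 488 nm scan, binding intensity was set as the highest Masliner-normalised natural-log median intensity across replicate spots of either probe orientation.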
As for “TGAATAATATACATACGTACATACATATATATAATA [XGTACX_site1302]”, the “gcPBM binding intensity (ln)” value was found to be 6.17.

With “ATACTGTATAGTCGCACACAAAAATATAAAATATTT [CACACA_site6004]”, the “gcPBM binding intensity (ln)” value came to 6.65.

Consider “ACATATGAAAAATATGCATGCAAATATTATTTAACA [TGCATGCA_site802]”, for which the “gcPBM binding intensity (ln)” value stood at 7.03.

Consider “ATATATGATGTATTTGTGCACATATATATATTATTA [GTGCAC_site9471]”, for which the “gcPBM binding intensity (ln)” value is 10.7.

As to “CCATTAAGACACATTGCACACGTGCACCCATAGAAA [CACACA_site4388]”, the “gcPBM binding intensity (ln)” value was 10.2.

With “TTATTATAAATGTTTTGTACGTACATCCGAAAATAA [XGTACX_site2175]”, the “gcPBM binding intensity (ln)” value was determined as 6.57.

“TATATATCAATATGCACACACAAGAAGTAATTATAA [CACACA_site7487]”: the “gcPBM binding intensity (ln)” value was found to be 9.74.

Take “TAACCTAAAATAACTACACACACATAAAAAAAAAAA [CACACA_site8807]”: the “gcPBM binding intensity (ln)” value was 6.58.

Regarding “AATATATTTATGCTCATGCACTTTTTTTTTTTTTTT [GTGCAC_site9654]”, the “gcPBM binding intensity (ln)” value was determined as 10.

Turning to “AGGTGCAAAAATAAAACATGCAAAAATAAAAATGAA [TGCATGCA_site502]”, the “gcPBM binding intensity (ln)” value stood at 10.7.

“TCTAATTATCACATTGCACACACATTTCCTTTTACA [CACACA_site9140]”: the “gcPBM binding intensity (ln)” value was found to be 9.66.

As for “TATATATATTTATGCACACAAAATATATTATATAAT [CACACA_site5955]”, the “gcPBM binding intensity (ln)” value turned out to be 10.4.

With “AACTCATAGGAGTGTGCACACAAAAAATTAAAAAAA [CACACA_site8996]”, the “gcPBM binding intensity (ln)” value is 11.

For “AAATTTATATATAGTTGTACAAAAATATGTTTCGTA [XGTACX_site4801]”, the “gcPBM binding intensity (ln)” value is 6.62.

With “CATACTCTACATAGATGTACTCATTTAAAAAAAAAA [XGTACX_site6945]”, the “gcPBM binding intensity (ln)” value was 6.12.

Take “AAAATATTCACGTGTACATATATATATATATATTAT [TGCATGCA_negctrl_site192]”: the “gcPBM binding intensity (ln)” value was 6.96.

On to “CCACGTATACGATGCACACGTATGCTTTATATATAG [CACACA_site4108]”, for which the “gcPBM binding intensity (ln)” value came out at 8.58.

Consider “TTATTTATTTTTATATGTACACAAAAAAAAAAAAAA [XGTACX_site1459]”, for which the “gcPBM binding intensity (ln)” value stood at 6.53.

Take “TGTGTTCATATATGCACACGCATATATATTATTGTT [CACACA_site3822]”: the “gcPBM binding intensity (ln)” value was 9.67.

On to “TATAAATTTGTTGTTGCATGCAGTATACCAAAAAAA [TGCATGCA_site445]”, for which the “gcPBM binding intensity (ln)” value turned out to be 7.18.

With “TAGTTTTTATATAGCACACATATTGTGATTATGTAT [CACACA_site1196]”, the “gcPBM binding intensity (ln)” value is 6.83.

As for “TTTATTTATATTTATACACACAAACATAATACTACT [CACACA_site7039]”, the “gcPBM binding intensity (ln)” value turned out to be 6.82.

In the case of “ATGTATGTATAATATACACACTCACAAGCATTCAAA [CACACA_site4306]”, the “gcPBM binding intensity (ln)” value worked out at 6.75.

Take CAATATATTATATGGGTGCAAACCACATATAAATAA: the “gcPBM binding intensity (ln)” value worked out at 8.55.

Consider “TGTTTATCATATTTGTGTCCTCATTTTTTAGTATCA [XGTACX_site947]”, for which the “gcPBM binding intensity (ln)” value came to 6.62.

In the case of “TTATGGTGCAACATTATGCACACCGTTAAATAACTA [CACACA_site3846]”, the “gcPBM binding intensity (ln)” value amounted to 11.4.

For “TTCATATAATTATATACATGCATAAATTCTAAGTAA [TGCATGCA_site622]”, the “gcPBM binding intensity (ln)” value was 6.78.

As to “TATGTGCATATAAACTCACACATTGTATATTACATG [CACACA_site6106]”, the “gcPBM binding intensity (ln)” value stood at 10.9.

On to “ACTGAAAAAAGAAATACACACATTCTGGATCATATA [CACACA_site3860]”, for which the “gcPBM binding intensity (ln)” value turned out to be 6.47.

In the case of “AATAATTTGGTCTTATCAAAAATTAAAAATAAATAA [XGTACX_negctrl_site430]”, the “gcPBM binding intensity (ln)” value came out at 6.05.

Turning to TGTATGTATAATTGAGTGCACAGAAAAAAAAAAGAA, the “gcPBM binding intensity (ln)” value amounted to 10.6.

Consider “TTTTTTTATATTTTTAGTACACATTGGTATATATAT [XGTACX_site4114]”, for which the “gcPBM binding intensity (ln)” value came out at 6.77.

For “ATATATAATAAATACACACACATGTATTTATAAATA [CACACA_site5135]”, the “gcPBM binding intensity (ln)” value stood at 6.8.

In the case of “ATTTTATTTAAATACACACACATATATATATTATAT [CACACA_site4607]”, the “gcPBM binding intensity (ln)” value came out at 7.14.

In the case of “TTTTGAAAAAATTTTTATAAAAGAATAAAATTATTA [XGTACX_negctrl_site570]”, the “gcPBM binding intensity (ln)” value was 6.06.

Turning to “ATACATCAAGGACACACACACACACCCACACCCACA [CACACA_site8013]”, the “gcPBM binding intensity (ln)” value came out at 6.71.

Take “TTAACTTTTTTATATGCACACATAAACAAGGATATA [CACACA_site8932]”: the “gcPBM binding intensity (ln)” value stood at 10.1.

Take “GAACATTTATTGTGTGTGCACAATTCTTTTTTAACC [GTGCAC_site9697]”: the “gcPBM binding intensity (ln)” value was 10.2.

Turning to “GTATAAAAATTTAGGAGTACAATATATTTATAATAT [XGTACX_site2127]”, the “gcPBM binding intensity (ln)” value came to 6.5.

Turning to “TGTATATATTTGTGCACACCAAAGTTTGATTTTATT [CACACA_site1860]”, the “gcPBM binding intensity (ln)” value amounted to 11.4.

Turning to “ATTTTAAATTTATCTGTGCACAGTATTATATAAGCA [GTGCAC_site9806]”, the “gcPBM binding intensity (ln)” value was 10.8.

As for “TACAATAAGGATAAGTGTACATATGTGCATACATAT [XGTACX_site7188]”, the “gcPBM binding intensity (ln)” value amounted to 10.6.

“ATATAGAATATATTAACATGCAATAAGTAAAGGGGG [TGCATGCA_site1022]”: the “gcPBM binding intensity (ln)” value came out at 7.05.

In the case of “TATATATATATTTTTTGTACATATTATATAATATAC [XGTACX_site5187]”, the “gcPBM binding intensity (ln)” value amounted to 8.42.

Turning to “ATATATAATTTTTGTTGTACATTATAAAAATAATTA [XGTACX_site2738]”, the “gcPBM binding intensity (ln)” value was determined as 6.3.
